Rows were chosen to be rich in hits. Some 12% of all compounds tested hit in one or more screens of this group.
Pf growth 96h: inhibits malaria parasite growth, 96 h; P. falciparum luciferase reporter growth, 96 h; Potency, µM (series often up to 28.7 µM), without a hit: top-dose activity change, negative = inhibition, most hits filed as inhibitors; actives 6.9% (n = 320,000); AID 504834; further: on the % scale 0 is the no-effect control and ±100 the full control effect
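Parasite growth measured via integrated firefly luciferase reporter in P. falciparum. Infected erythrocytes at 2% hematocrit, 0.05% parasitemia final were treated 96 hours at 37 C under 5% CO2, and luminescence was read.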
SARS PLpro yeast: SARS-CoV PLP inhibition in yeast | S. cerevisiae expressing SARS-CoV PLpro, growth rescue | Potency, µM (doses to about 32.9 µM), without a hit: at the highest dose activity, positive = growth rescue, usual class: activators | actives 0.19% (n = 330,000) | AID 485353; calls by dose curve; further: 0% is about no effect; nearly all actives have a fitted effect of over 55% in size
Sm TGR block: S. mansoni TGR enzyme inhibition. purified TGR, DTNB reduction, TNB absorbance 405 nm. actives 3% (n = 360,000). AID 485364. Potency, µM (titrated, usually from 114 µM), for inactives: at the highest dose activity change, negative = inhibition, actives largely listed as inhibitors; further: on the % scale 0 is the no-effect control and ±100 the full control effect; nearly all actives have a fitted effect of over 60% in size
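TGR 20 nM + NADPH 100 uM (dispensed conc.), cpd preinc 15 min RT; start with NADPH (500 uM addition) then DTNB (15 mM addition). Kinetic TNB absorbance, 405 nm filter. Four-parameter Hill fit across titration.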
Pf growth 48h: P. falciparum growth inhibition at 48 hours (one generation); P. falciparum luciferase growth in erythrocytes, 48 h; Potency, µM (series often up to 28.7 µM), for inactives: at the highest dose activity change, negative = inhibition, usual class: inhibitors; actives 5.9% (n = 310,000); AID 504832; further: on the % scale 0 is the no-effect control and ±100 the full control effect
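Luciferase-expressing P. falciparum in infected erythrocytes (2% hematocrit, 0.1% parasitemia final) in RPMI 1640/0.5% Albumax were exposed to compound for 48 hours at 37 C, 5% CO2; growth read as luminescence.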
* hit, by the source's call; ? = inconclusive; · = no result given. Unless noted, the call rests on the fitted dose curve; in most records, active means well fitted curve in the direction sought with a large enough effect; inconclusive means small, poorly fitted or top-dose-only effect, or another doubt; inactive means no such curve, though single readings can be large; an effect the other way counts as inactive or inconclusive. Potency means the concentration at half of the fitted maximal effect.

SMILES	Pf growth 96h	SARS PLpro yeast	Sm TGR block	Pf growth 48h
CCOc1ccc2c(c1)C(N(CCN1CCOCC1)C(=S)Nc1ccccc1OC)CC(C)(C)O2 (stereo not drawn)	10µM*	3%	8%	?
CCN(C(=O)c1cc2c(s1)-c1ccccc1OC2)c1cc(OC)ccc1OC	12µM*	-16%	10%	?
Cc1nnc(NC(=O)C(C)Sc2nnc(-c3ccco3)n2C)s1 (stereo not drawn)	-18%	-1%	-23%	-12%
CCn1cnc2c(Nc3cccc(Cl)c3)nc(C#N)nc21	?	1%	-23%	?
O=C(COC(=O)c1cc(S(=O)(=O)N2CCCCC2)ccc1N1CCOCC1)NCCc1ccc(F)cc1	?	4%	15%	?
CCNC(=S)N(CCc1ccc(S(N)(=O)=O)cc1)C1CC(=O)N(c2ccccc2)C1=O (stereo not drawn)	10µM*	1%	0%	?
Cc1ccccc1OCCn1c(CCNC(=O)C2CCCCC2)nc2ccccc21	·	·	8%	·
CN(C)c1cccc(C(=O)NNC(=O)NC2CCCCC2)c1	6.6µM*	7%	-7%	-2%
COC(=O)C1=C(C)N(Cc2ccco2)C(=O)N[C@@H]1c1cccc(C(F)(F)F)c1	?	18%	28µM*	-16%
CN(C(=O)CC1C(=O)NCCN1Cc1ccc(F)c(F)c1)C1CCCCC1 (stereo not drawn)	?	-6%	?	-3%
Cc1nnc(SCCn2c(N3CCN(C)CC3)nc3c2c(=O)[nH]c(=O)n3C)s1	-15%	1%	?	·
Cc1ccc(NC(=O)c2sc3ncnc(N(C)C4CCCCC4)c3c2C)cc1	·	·	-1%	·
COC(=O)CCC(=O)N(C)CC1CCCN(CCc2cccc(C(F)(F)F)c2)C1 (stereo not drawn)	?	-1%	9%	12%
Cc1ccc(C)c(OCCn2cc(/C=C(/C#N)C(=O)NCC3CCCO3)c3ccccc32)c1 (stereo not drawn)	45%	-1%	-5%	2.1µM*
COc1ccc(C(=O)COC(=O)c2ccc(N(C)C)cc2)cc1	48%	13%	-1%	24%
Cc1nn(C)c(C)c1NC(=O)CSc1nnc(C)n1-c1ccccc1	-20%	1%	2%	-10%
CCOc1ccc(S(=O)(=O)N(C)C)cc1-c1nc2c(C(C)(C)C)nn(C)c2c(=O)[nH]1	?	-12%	-5%	-5%
COc1ccc(Cl)cc1C(=O)NCc1nc(-c2cccc(C)c2)no1	·	·	2%	·
COc1ccc(C2CC(c3ccccc3)=NN2c2ccc(S(N)(=O)=O)cc2)cc1 (stereo not drawn)	?	0%	5%	13µM*
COc1ccc(Nc2ccc(S(=O)(=O)N3CCCCC3)cc2[N+](=O)[O-])cc1Cl	13µM*	4%	-7%	?
CCOC(=O)c1[nH]c(CN2CCN(c3ccc(OC)cc3)CC2)c(C(=O)OCC)c1C	6.6µM*	-3%	-12%	9.3µM*
CCC(C(=O)NC(C)(C)C)N(Cc1cccs1)C(=O)CNS(=O)(=O)c1ccccc1 (stereo not drawn)	-25%	1%	12%	2.3µM*
CCc1ccc(OCc2ccc(C(=O)NCc3ccccn3)o2)cc1	10µM*	-13%	-21%	?
Cc1cccc(N2CCN(C(=O)C3CCCN(S(=O)(=O)c4ccc5c(c4)oc(=O)n5C)C3)CC2)c1C (stereo not drawn)	·	·	-7%	·
COc1cc2c(cc1OC)-c1cc(Nc3ccccc3)nc(=O)n1CC2	?	0%	7%	?
SMILES	Pf growth 96h	SARS PLpro yeast	Sm TGR block	Pf growth 48h
CCOc1ccc(CNC(=O)C(=O)c2cn(CC(=O)N3CCOCC3)c3ccccc23)cc1OC	-25%	0%	-2%	35%
OCCn1c(CSc2nnc(-c3ccco3)n2-c2ccccc2)nc2ccc(Cl)cc21	·	-1%	?	12µM*
CCn1c(=NC(=O)c2ccc(S(=O)(=O)N3CCCCC3)cc2)sc2cccc(OC)c21	·	·	6%	·
Cc1ccccc1C(=O)NCC(c1ccco1)N1CCc2ccccc2C1 (stereo not drawn)	-2%	5%	-1%	-23%
CCOC(=O)c1cccc(NC(=S)N2CCN(c3ncc4c(=O)c(C(=O)O)cn(CC)c4n3)CC2)c1	8%	1%	0%	-3%
Cc1ccccc1OCCC(=O)N1CCN(S(=O)(=O)c2ccc(Br)cc2)CC1	?	-1%	-2%	-19%
CCN(CC)CCNC(=O)c1ccc(NC(=O)Nc2cccc3ccccc23)cc1	9.3µM*	-2%	-11%	13µM*

Screens: PubChem BioAssay, National Center for Advancing Translational Sciences (NCATS)
